KCNQ2 enhance: enhances the rat KCNQ2 potassium channel; O88943; CHO-K1 KCNQ2, FluxOR thallium flux fluorescence; hits give high values; B-score at 10 µM; actives 0.54% (n = 310,000); AID 2239;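 active = fluorescence ratio B-score at least 3 SD of library B-scores, with initial fluorescence B-score within 3 of them, cut at about 5.3 in these data; same plate scores as AID 2156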;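 also: B-score of peak minus minimum over baseline fluorescence ratio after K+ and Tl+ stimulus; positive B-score means potentiation of KCNQ2 with more thallium influx and brighter signal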
KCNQ2 inh: blocks the rat KCNQ2 potassium channel; CHO-K1 KCNQ2, FluxOR thallium flux, 20 min; hits give low values; B-score at 10 µM; actives 1.1% (n = 310,000);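 active = fluorescence ratio B-score at most minus 3 library SDs, with starting brightness B-score within 2 library SDs, cut at about -5.5 in these data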
Starred values were filed as active, the others as inactive; i = inactive; . = not tested or not shown. Shown are actives, neighbours in structure and some others; about 1.6% of the full set was active somewhere.

SMILES | KCNQ2 enhance | KCNQ2 inh
CC(C)CN(C(=O)COc1ccc(C(C)(C)C)cc1)C1CCS(=O)(=O)C1 (stereo not drawn) | 0.9 | i
CCCOc1ccc(C(=O)NCC(c2ccco2)N(C)C)cc1 (stereo not drawn) | 0.03 | i
CNc1cc(CSc2ccc(Cl)cc2)nc(C)n1 | 1.2 | i
CCOc1ccc2oc(C(=O)NC3CCN(Cc4ccccc4)CC3)c(C)c2c1 | 0.55 | i
CCCN1CCN(CCCNC(=O)c2ccc3c(=O)n(CCc4ccccc4)c(=O)[nH]c3c2)CC1 | . | i
Cc1[nH]n(-c2ccccc2)c(=O)c1C(C[N+](=O)[O-])c1ccccc1Cl (stereo not drawn) | . | i
O=c1c2c(-c3cccs3)csc2ncn1/N=C/c1ccc(OC(F)F)cc1 | -7.4 | -7.4*
N/C(=N\OC(=O)CC1CCCCC1)c1ccc(Br)cc1 | . | i
CCOC(=O)c1cnc2c(OC)cccc2c1N1CCN(c2ccc(OC)cc2)CC1 | . | i
CC(=O)NC1=C(NC2CCS(=O)(=O)C2)C(=O)c2ccccc2C1=O (stereo not drawn) | 6.1* | i
CCOC(=O)C1CCCN(C2=C(NS(=O)(=O)c3ccc(Br)cc3)C(=O)c3ccccc3C2=O)C1 (stereo not drawn) | -6.7 | -6.7*
COc1ccc2c(c1)[nH]c1c(N3CCN(Cc4ccc5c(c4)OCO5)CC3)ncnc12 | -8.1 | -8.1*
O=c1c(Cl)c(N2CCC3(CC2)OCCO3)cnn1C12CC3CC(CC(C3)C1)C2 | . | i
O=C(N[C@H](Cc1cc(=O)[nH]c2ccccc12)C(=O)O)c1ccc(Cl)cc1 | . | i
CCc1ccccc1N1CC(C(=O)Nc2cc(C)on2)CC1=O (stereo not drawn) | 0.37 | i
Cc1ccc(-n2c(C)nnc2SCC(=O)NNC(=O)c2ccco2)cc1 | . | i
CCCCCC(=O)O[C@]1(C(C)=O)CC[C@H]2[C@@H]3CCC4=CC(=O)CC[C@]4(C)[C@H]3CC[C@@]21C | -7.2 | -7.2*
COC(=O)c1cccc(NC(=O)CN2CCc3ccccc3C2)c1 | . | i
COc1ccccc1N1CCN(C(=O)c2cc3c(s2)-c2ccccc2OC3)CC1 | . | i
Cc1ccc(-n2nc3c(c2NC(=O)CC(C)C)CS(=O)(=O)C3)c(C)c1 | . | i
Cc1cc(C)c(S(=O)(=O)NCc2nc3nc(C)cc(C)n3n2)c(C)c1 | . | i
CCOc1ccc(NC(=O)CN(C)S(=O)(=O)c2ccc3c(c2)CCC(=O)N3)cc1 | . | i
CN(Cc1ccccc1)C(=O)COc1ccc(C(C)(C)C)cc1 | -5.6 | -5.6*
COc1ccc(NC(=O)C(CC(C)C)NC(=O)c2ccccc2C)cn1 (stereo not drawn) | -7.7 | -7.7*
CCCCc1ccc(NC(=O)CC(C)(C)C)cc1 | 14* | i
SMILES | KCNQ2 enhance | KCNQ2 inh
O=C(/C=C/c1ccccc1)Nc1ccc(Cl)cn1 | . | i
N/C(=N\OC(=O)CCC1CCCC1)c1ccc([N+](=O)[O-])cc1 | 0.44 | i
COc1ccc2nc(NCc3ccccc3)[nH]c2c1 | 0.44 | i
COc1ccc(OCC(=O)NC(=O)c2ccccc2OC)c([N+](=O)[O-])c1 | 0.38 | i
Cc1ccc(CNCC(O)(c2ccccc2)c2ccc(Cl)cc2)cc1 (stereo not drawn) | -6.4 | -6.4*
CCc1nc(SCC(N)=O)c2c(=O)n(C)c(=O)n(C)c2n1 | 0.95 | i
CC(=O)c1sc(N/N=C\c2c(O)ccc3ccccc23)nc1C | . | i
Cn1c(CSCc2ccccc2)n[nH]c1=S | 0.08 | i
C[C@]12CCC(=O)CC1=CCC1C3CC=C(C#N)[C@@]3(C)CC[C@@]12O (stereo partly drawn) | . | i
CC1(C)CCc2cc(CN3CCN(c4ccccn4)CC3)ccc2O1 | 1.7 | i
COc1ccc(CC(=O)Nc2cccc(-c3nnc(-c4cccc(C)c4)o3)c2)cc1OC | -7 | -7*
CCOC(=O)N1CCN(C(=O)c2ccc3c(c2)N(Cc2ccccc2)CCS3)CC1 | . | i
CCc1ccc(NC(=S)N(CCCN2CCOCC2)Cc2ccco2)cc1 | 6.6* | i
O=[N+]([O-])c1ccccc1S(=O)(=O)N1CCCc2ccccc21 | . | i
COc1ccc(-c2cc(-c3ccccc3)nc(Cl)n2)cc1OC | . | i
C/C(=N\Nc1cccc(Cl)c1)C1(C)N(O)C(C)(C)C(c2ccco2)=[N+]1[O-] (stereo not drawn) | -6.4 | -6.4*
C=CCNCCOc1c(C)cc(C)cc1Cl | 1.7 | i
O=c1c2c(nc(NCCO)n1CC1CCCCC1)-c1ccccc1CC21CCCC1 | -8.8 | -8.8*
COc1ccc(N2CCOCC2)c(NC(=O)c2cc3ccccc3o2)c1 | -7.3 | -7.3*
CCOC(=O)c1nnc(-c2ccc(C)cc2)nc1Oc1ccc(Cl)cc1Cl | -6 | -6*
CCN(CC)S(=O)(=O)c1cccc(C(=O)NC(C(=O)NC2=NCCS2)C(C)C)c1 (stereo not drawn) | 0.24 | i
COC(=O)C1C(O)=C(C=Nc2cccc3ccccc23)C(=O)CC1(C)C (stereo not drawn) | -6 | -6*
S=C(NCc1ccccc1)N1CCN(Cc2ccc3c(c2)OCO3)CC1 | . | i
O=C1CCCC(O)=C1C(C#Cc1ccccc1)C1=C(O)CCCC1=O | -6.5 | -6.5*
Cc1ccsc1C(=O)N1CC=C(c2ccccc2)CC1 | . | i
SMILES | KCNQ2 enhance | KCNQ2 inh
CC1(C)NC(=O)N(CC(=O)OCC(=O)NC(=O)c2ccccc2)C1=O | 1.1 | i
Cc1ccc(N(C)S(=O)(=O)c2ccc(-c3cc(C)no3)s2)cc1 | -6.5 | -6.5*
CCOP(=O)(OCC)C(NC(=O)Nc1ccccc1)c1ccccc1 (stereo not drawn) | . | i
COC(=O)c1cccc(Nc2ncnc3ccc(C)cc23)c1 | . | i
CCN1CCN(S(=O)(=O)c2ccc(-c3cc(C)no3)s2)CC1 | 0.1 | i
CCC1CCCCN1CCCNC(=O)c1ccc2c(c1)N(Cc1c(F)cccc1Cl)C(=O)CS2 (stereo not drawn) | . | i
CCOC(=O)c1cc2c(=O)c3cc(C)ccc3oc2nc1C | 1.5 | i
O=C(COC(=O)c1ccccc1Nc1ccccc1)Nc1ccccc1 | 5.8* | i
CCOc1cc(C(c2c(C)[nH][nH]c2=O)c2c(C)[nH][nH]c2=O)ccc1OC(=O)c1cccc([N+](=O)[O-])c1 | . | i
CC(=O)c1ccc(N2CCN(C(=O)[C@H](C)NC(=O)c3ccccc3Cl)CC2)cc1 | . | i
Cc1ccc(C(=O)Nc2ccccc2-c2ccccc2)cc1S(=O)(=O)Nc1cccc(C)c1C | -7.9 | -7.9*
COc1cc(NC(=O)CCNS(=O)(=O)c2ccc3c(c2)CCC(=O)N3)cc(OC)c1 | . | i
O=C(O)CCn1c(SCCOc2ccccc2)nc2ccccc21 | . | i
COc1cc(C)nc(N(Cc2ccccc2)S(=O)(=O)c2ccccc2)n1 | . | i
O=C(N/N=C/c1cccc(Cl)c1)C1CCCC1 | 2.5 | i
C/C(=N\NC(=O)c1cccc(O)c1)c1ccc(NC(=O)Cc2ccccc2)cc1 | 1.9 | i
Cc1ccc2c(c1)CCCN2C(=O)CSc1ccccc1 | . | i
NC(=O)c1nsc(C(=O)N(Cc2ccccc2Cl)C(C(=O)NCC2CCCO2)c2ccc(O)cc2)c1N (stereo not drawn) | 0.8 | i
Cc1cc(S(=O)(=O)NCc2ccccc2)ccc1OCC(=O)N1CCCC1 | . | i
